PKA-R2B act – activators of human PKA-R2B complex | PKA-R2B holoenzyme dissociation, Cy5-IP20 fluorescence polarization; R2B truncated from residue 108, S112A mutant; 0% DMSO only, 100% 113 µM cGMP | 340,000 tested, 0.079% active | P22694+P31323 | activation, % at 11.4 µM;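 active = activation above a cutoff set at the mean over all compounds plus 3 SD, cut at about 18% in these data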;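 note: higher means more holoenzyme dissociation and a rise in polarization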
Target sequence (P31323 whole entry, looked up, other chains not shown, the tested form may be a part): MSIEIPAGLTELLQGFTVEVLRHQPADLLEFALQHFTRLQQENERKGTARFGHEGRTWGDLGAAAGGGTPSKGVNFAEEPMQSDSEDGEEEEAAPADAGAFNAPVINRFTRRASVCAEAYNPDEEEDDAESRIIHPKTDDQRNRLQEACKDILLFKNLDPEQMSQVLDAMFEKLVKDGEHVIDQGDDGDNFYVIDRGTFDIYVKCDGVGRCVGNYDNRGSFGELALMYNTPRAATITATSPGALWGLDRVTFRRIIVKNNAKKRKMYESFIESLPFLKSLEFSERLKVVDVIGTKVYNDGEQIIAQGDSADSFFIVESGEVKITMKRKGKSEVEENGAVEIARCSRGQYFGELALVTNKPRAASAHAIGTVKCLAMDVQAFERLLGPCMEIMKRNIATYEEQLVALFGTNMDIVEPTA
VLA-4 inh – inhibition in a human VLA-4 binding assay; P13612; VLA-4 expressing cells, ligand binding flow cytometry; inhibition, % (about 7 µM as worked out from the volumes in the protocol); 330,000 tested, 0.2% active; AID 2557; in the data active = inhibition above about 50%
PKA-R1A act – PKA-R1A complex activation | P00514+P68181 | PKA-R1A dissociation, Cy5-IP20 fluorescence polarization; scaled: DMSO 0%, 113 µM cGMP 100% | activation, % at 11.4 µM | 340,000 tested, 0.083% active | AID 504707;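 active = percent activation above the mean of all tested compounds plus 3 SD, cut at about 19% in these data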;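 note: higher means more PKAc released from R1A so a rise in polarization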
ATG4B inh – blocks human ATG4B protease cleavage of LC3 substrate. Q9Y4P1. ATG4B cleavage of LC3-PLA2, NBD-HPC fluorescence, 1 h. inhibition, % at 8.33 µM. 340,000 tested, 0.51% active; in the data active = inhibition above about 40%
NRP1-CendR mod – modulators of CendR peptide binding to human neuropilin-1 | O14786 | FAM-RPARPAR peptide binding to NRP-1, fluorescence polarization | inhibition, % at 25 µM | 360,000 tested, 0.85% active;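 active = inhibition or corrected inhibition above about 18%, plus a signal ratio from 0.5 to 1.5, limit read from the data, passing the limit was not always enough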
* = called active by the depositor; / = no result given; ! = not active in a repeat. An excerpt weighted towards active compounds, which were near 1.6% of everything screened.

SMILES	PKA-R2B act	VLA-4 inh	PKA-R1A act	ATG4B inh	NRP1-CendR mod
Cc1nc2c(-c3ccccc3)c(C)nn2c(C)c1CCC(=O)N1CCC2(CC1)OCCO2	2	-4	7	2	-4
c1ccc(CNC2=NCCS2)cc1	-12	-5	-17	-4	21*
O=c1c2ccccc2nc(-c2cccs2)n1-c1ccccc1	-5	1	-8	9	7
O=S(=O)(c1cc(Cl)cc(Cl)c1)N1Cc2cc(-c3ccccc3)ccc2-n2nncc2C1	/	/	/	/	23*
O=C(Nc1ccc(C(=O)O)cc1)Oc1ccc(N(CCCl)CCCl)cc1	/	/	/	/	-3
CCC(COC(=O)c1cc(OC)c(OC)c(OC)c1)(c1ccccc1)N(C)C (configuration not stated)	9	-16	15	4	23*!
CC(C)C1CN1CC(O)Cn1ccnc1[N+](=O)[O-] (configuration not stated)	/	/	/	/	6
CC(=O)OC1CC(OC2C(O)CC(OC3C(O)CC(OC4CCC5(C)C(CCC6C5CCC5(C)C(C7=CC(=O)OC7)CCC65O)C4)OC3C)OC2C)OC(C)C1OC1OC(CO)C(O)C(O)C1O (configuration not stated)	-2	/	4	2	5
Cc1cc(Cl)ccc1OCC(=O)N1CCN(C)CC1	1	-7	-2	-4	23*
CCCOP(=O)(OCCC)C(NC(=O)c1cc(OC)c(OC)c(OC)c1)c1ccccc1 (configuration not stated)	-5	-3	3	-7	7
CCOC(=O)c1nsnc1NCCCl	-8	7	0	1	22*
CC(NC(=O)N1CC1(C)C)c1ccccc1 (configuration not stated)	-2	/	4	-6	5
CCn1nc(-c2cccs2)nc2c(=O)n(C)c(=O)nc1-2	-5	/	-1	86*	30*
CC1NC(=O)NC(=O)C1Br (configuration not stated)	-9	/	3	-1	36*
CC1CN(c2ccccn2)C(C)CN1C(=O)C(O)(c1ccccc1)c1ccccc1 (configuration not stated)	0	/	2	-1	-22
Cc1nc2c(c(C)nn2-c2ccccc2)c(C)c1CCC(=O)N1CCC2(CC1)OCCO2	-1	7	-7	-20	51*
CC[n+]1c(-c2ccccc2)c2cc(N)ccc2c2ccc(N)cc21	-13	/	7	3	47*
Cc1cc(O)c2c(c1)C(=O)C13C(=C2O)C(=O)[C@H]2[C@@H](O)[C@@H]1[C@H]1[C@H](O)[C@@H]3C(=O)C3=C(O)c4c(O)cc(C)cc4C(=O)C312 (some centres not stated)	37*	2	17	-13	-34
CC(=O)OC1CC[C@]2(C#N)[C@H]3CC[C@]4(C)[C@H](C5C=CC(=O)O5)CCC4(O)C3CCC2(O)C1 (some centres not stated)	-5	8	-4	3	22*
CCC1CN1P(=O)(Oc1ccc(Cl)cc1)N1CC1CC (configuration not stated)	2	/	-5	-8	34*
Cc1ccc(S(=O)(=O)N2Cc3cc(-c4ccccc4)ccc3-n3nncc3C2)cc1	/	/	/	/	6
NP(=O)(OCC(F)(F)F)Oc1ccc(Cl)cc1 (configuration not stated)	-7	21	-3	-2	4
O=c1c2ccccc2nc(-c2ccco2)n1-c1ccccn1	3	22	-11	-3	32*
CCOC(=O)[C@]12Cc3cc(C)ccc3[C@H]1N(Cc1ccccc1)C(=O)c1cc(F)c(F)cc12	/	/	/	/	-8
CC1C(=O)OC2CCN3CC4OC4(COC(=O)C(C)(O)C1(C)O)C23 (configuration not stated)	-3	/	-4	-3	26*
CC1C(c2ccccc2)OC(=O)N1C (configuration not stated)	-3	/	0	3	1
CCOC(=O)[C@]12Cc3cc(C)ccc3[C@H]1N(C(C)C)C(=O)c1ccccc12	/	/	/	/	-11
O=P(O)(O)CN1CCNCCN(CP(=O)(O)O)CCNCC1	-2	/	3	0	30*
CCOC(=O)[C@]12Cc3c(cc(OC)c(OC)c3OC)[C@H]1N(C(C)C)C(=O)c1ccccc12	/	/	/	/	-5
